In the library only some 21% were active in any assay of this set; here they are far more common.
CHX counter: Cycloheximide Counterscreen for Small Molecule Inhibitors of Shiga Toxin; max response, %; cell reporter, cycloheximide protein synthesis inhibition counterscreen; actives 12% (n = 300,000); in the data active = max response mostly above about 13%, no sharp cut-off; inactive = mostly below about 14%; also: read at 38.3 µM for the half of the compounds with a filed dose; 0% is about no effect
HCV inhibitor: qHTS Assay for Inhibitors of Hepatitis C Virus (HCV); Huh7.5.1 HCVcc-Cre infection, luciferase reporter, 44 h; AID 651820, 2012; Potency, µM (series often up to 41.8 µM), inactives show top-dose activity change, negative = inhibition, most hits filed as inhibitors; actives 3.4% (n = 340,000); also: potency is read from the fitted curve at half-maximal effect; % is scaled to controls: 0 for no effect and ±100 for the full control effect
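Reporter virus HCVcc-Cre (~0.5 moi) infects cells exposed to compound; seeding density 1,000 cells/well with 4 h settling beforehand. Luminescence, 15 sec read, taken 44 h post-infection following a 15 min RT substrate incubation.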
AMA1 RON2 block: qHTS for Inhibitors of AMA1-RON; Towards Development of Antimalarial Drug Lead: Primary Screen; AlphaScreen AMA1-biotinylated RON2 peptide binding; Potency, µM (top dose mostly 58.2 µM), without a hit: at the top dose activity change, negative = inhibition, most hits filed as inhibitors; Plasmodium falciparum AMA1 (3D7) - RON2 peptide interaction; actives 0.2% (n = 360,000);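 also: potency is read from the fitted curve at half-maximal effect; 0% = vehicle wells and -100% = peptide control; nearly all actives have a fitted effect of over 45% in size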
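AMA1 (3D7) with his tag at 25 nM final met compounds first, then biotinylated RON2 peptide at 25 nM; detection used donor plus acceptor beads, 10 µg/mL apiece, read by AlphaScreen after 30 min at room temperature.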
Shiga inhibitor: A qHTS for Small Molecule Inhibitors of Shiga Toxin | actives 9.2% (n = 290,000) | AID 2315, 2010 | inhibition, % at 38.7 µM | Vero cells, Shiga toxin protein synthesis inhibition reporter; in the data active = inhibition mostly above about 28%, no sharp cut-off; inactive = mostly below about 43%; also: 0% is about no effect
Pf growth 48h: Primary qHTS for delayed death inhibitors of the malarial parasite plastid, 48 hour incubation; P. falciparum luciferase growth in erythrocytes, 48 h; Potency, µM (top dose mostly 28.7 µM), for inactives: at the top dose activity change, negative = inhibition, usual class: inhibitors; actives 5.9% (n = 310,000); also: potency is read from the fitted curve at half-maximal effect; % is scaled to controls: 0 for no effect and ±100 for the full control effect
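In quantitative HTS format, infected erythrocytes bearing luciferase-reporter parasites were treated for a single generation at 37 C. Luminescence after adding detection reagent served as the growth measure.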
Pf growth 96h: Primary qHTS for delayed death inhibitors of the malarial parasite plastid, 96 hour incubation. P. falciparum luciferase reporter growth, 96 h. Potency, µM (top dose mostly 28.7 µM), inactives show top-dose activity change, negative = inhibition, most hits filed as inhibitors. actives 6.9% (n = 320,000). AID 504834, 2011; also: potency is read from the fitted curve at half-maximal effect; % is scaled to controls: 0 for no effect and ±100 for the full control effect
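Plates of compound plus infected erythrocytes (2% hematocrit, 0.05% parasitemia final) incubate 96 hours, 37 C, 5% CO2. Detection reagent added; reduced luminescence from the parasites' luciferase reporter flags inhibition.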
Numbers without * were called inactive; i = inactive; ? = inconclusive; / = no result shown; + = active, no number; [ ] = dose if it differs, or a comment. Unless noted, calls follow the shape of the dose curve; as a rule, active = well fitted curve in the direction sought with a large enough effect; inconclusive = small, poorly fitted or top-dose-only effect, or another doubt; inactive = no such curve, though single readings can be large; an effect the other way counts as inactive or inconclusive.

SMILES	CHX counter	HCV inhibitor	AMA1 RON2 block	Shiga inhibitor	Pf growth 48h	Pf growth 96h
COc1ccc(S(=O)(=O)N2CCOCC2)cc1NC(=O)COC(=O)c1oc2ccccc2c1C	/	-12.8%	6.8%	/	-11.5%	-8.5%
CN1CCc2c(sc(NC(=O)c3ccco3)c2C(N)=O)C1	17.2*	/	-20.5%	-3.3	?	?
CN(c1ccccc1)S(=O)(=O)c1nnc(NC(=O)C2CCCCC2)s1	5.2	11.7%	1.0%	-9.1	6.0%	23.0%
CCSc1ccc([C@@H]2[C@H]3C(=O)N(CC)C(=O)[C@H]3[C@]3(C(=O)OC)CCCCN23)cc1OC	/	-0.8%	-18.3%	/	/	/
O=[N+]([O-])c1cc(-c2nnc(-c3ccccc3)o2)ccc1Oc1ccc(Cl)cc1	32.3*	10.1%	6.6%	60.7*	93.2%	56.6%
COc1cccc(CN=C2Nc3ccccc3CS2)c1	54.1*	1.3%	1.6%	77.1*	i	i
CCOC(=O)CSc1ncnc2c1cnn2-c1ccc(Cl)cc1	-1.2	3.7%	-3.4%	-17.7	12.9%	-1.5%
O=C(CSc1nnc(NC(=O)c2ccccc2F)s1)NCc1ccc(F)cc1	40.9*	5.0%	-3.5%	107.3*	70.6%	47.1%
Cc1cccc(C)c1NC(=O)C1(C)CCC(=O)N1C1CC1 (centres undefined)	/	/	5.7%	/	/	/
Nc1nc(NCCCN2CCOCC2)nc(Nc2cccc(F)c2)c1[N+](=O)[O-]	4.9	-21.5%	0.0%	-1.3	-14.1%	?
CC(=O)N=c1sc2cc(C)ccc2n1C	28.5*	9.6%	0.1%	147.4*	82.5%	9.28µM*
CCOC(=O)c1c(C)[nH]c(C(=O)OCc2c(C)noc2C)c1C	-3.0	11.2µM*	2.9%	17.9	?	?
O=C(c1cc(-c2ccc(Cl)c(Cl)c2)on1)N1CCCC1	21.0*	-6.6%	/	35.6*	89.1%	-16.8%
COc1cccc(-c2nc(NCc3ccco3)c3ccccc3n2)c1O	-2.3	?	9.1%	-16.2	?	?
COc1ccc(CC(=O)Nc2nc3ccc(F)cc3s2)cc1S(=O)(=O)N1CCOCC1	40.1*	12.6µM*	-20.1%	69.8*	?	6.57µM*
CCc1ccc2occ(CC(=O)Nc3ccc(OC)c(Cl)c3)c2c1	13.1	/	/	36.5*	/	/
CN(C(=O)c1ccco1)c1nc(-c2ccc(F)cc2)cs1	44.5*	-21.7%	-0.5%	57.8*	159.0%	?
Cc1c(CN(C)C)c2c(n1Cc1ccccc1)C(=O)c1ccc(Br)cc1-2	1.1	?	?	-3.3	/	2.33µM*
COc1ccc(-c2n(Cc3ccccc3)c3ccccc3[n+]2Cc2ccccc2)cc1	1.2	?	-8.2%	-5.9	0.37µM*	?
N#CCn1cnc2sc(-c3ccccc3)cc2c1=O	26.8*	9.5%	15.2%	58.2	15.7%	-0.1%
NC(=S)N/N=C/c1c(O)ccc2ccccc12	7.7	?	13.5%	-2.1	4.65µM*	?
OC[C@H]1O[C@@H](O[C@@H]2[C@@H](CO)O[C@@](O)(CO)[C@H]2O)[C@H](O)[C@@H](O)[C@H]1O	/	12.5%	0.4%	/	14.5%	18.8%
O=c1sc2ccccc2c(N2CCOCC2)c1[N+](=O)[O-]	-1.3	4.6%	5.7%	7.4	-12.8%	27.8%
CCOC(=O)c1c(C)[nH]c(C(=O)COC(=O)CSC)c1C	-2.2	-12.3%	-0.7%	2.1	/	-17.1%
O=C(NCc1ccc(Cl)cc1)C1CCN(C(=O)Cc2ccccc2)CC1	6.9	0.0%	-7.1%	-9.0	15.3%	11.7µM*
SMILES	CHX counter	HCV inhibitor	AMA1 RON2 block	Shiga inhibitor	Pf growth 48h	Pf growth 96h
CN(Cc1ccc(Cl)c(Cl)c1)C(=O)C1=CC=CN2CCS(=O)(=O)N=C12	/	?	-9.2%	/	9.28µM*	1.47µM*
COc1cc2c(cc1N/C=C(\C#N)c1nc(-c3ccccc3)cs1)oc1ccccc12	-4.7	14.2%	4.2%	21.8	-4.7%	?
COCCN(C(=O)COC(=O)c1c(NC(C)=O)sc(C)c1C)c1c(N)n(Cc2ccccc2)c(=O)[nH]c1=O	/	?	5.3%	/	?	10.4µM*
Oc1ccc2ccccc2c1C=NCc1ccccc1	7.3	6.8%	41.8%	-2.9	?	13.1µM*
C[C@@H]1CN([C@@H](C)CO)C(=O)c2cccc(NC(=O)c3nc4ccccc4s3)c2O[C@@H]1CN(C)CC1CC1	/	-24.8%	5.2%	/	/	/
Cc1cc(S(=O)(=O)N2CCN(c3ccc(F)cc3)CC2)ccc1-n1cnnn1	-4.5	-11.9%	-5.2%	-5.5	-0.6%	-18.1%
Cc1ccc(C(=O)Nc2ncc(C)s2)s1	17.3*	3.7%	39.1%	42.1	89.7%	296.6%
O=C(COC(=O)c1ccco1)c1ccc2ccccc2c1	55.9*	1.6%	0.0%	123.7	20.6%	/
CC(=O)c1cccc(NC(=S)NC(=O)c2ccccc2)c1	45.5*	-14.6%	18.5%	103.0*	251.7%	17.5%
COc1cc(C(=O)NCc2nnc(SCC(=O)Nc3cccc(C(F)(F)F)c3)o2)cc(OC)c1OC	5.6	-17.5%	3.1%	-1.4	-13.1%	?
Oc1ccc(Cl)cc1CNc1cnc2ccccc2c1	14.5*	?	14.8%	31.7	-22.4%	2.62µM*
COc1cccc(C(C#N)NCCCNC(C#N)c2cccc(OC)c2OC)c1OC (centres undefined)	/	0.9%	2.0%	/	/	/
CCc1c(O)nc(SCC(=O)Nc2nc3ccccc3s2)n(-c2ccccc2)c1=O	16.7	12.7%	7.4%	50.8	24.8%	32.5%
O=C(Nc1ccncc1)C1CCN(S(=O)(=O)c2cccc(C(F)(F)F)c2)CC1	/	-4.8%	-2.6%	/	13.1µM*	9.28µM*
O=[N+]([O-])c1cc(Cl)ccc1-c1nc(-c2ccncc2)no1	19.5	-14.7%	-5.2%	42.2*	?	-25.3%
COC(=O)c1ccsc1NC(=O)CN1CCN(c2ncccn2)CC1	-3.9	-6.5%	-9.0%	-19.7	11.7µM*	0.0%
CCCN(CC(=O)Nc1ccccc1C)C(=O)c1ccc(N2CCCC(C)C2)c([N+](=O)[O-])c1 (centres undefined)	/	-22.9%	-14.7%	/	/	/
COc1ccc(OC)c(Cc2nnc(CCC(=O)NCc3ccsc3)o2)c1	17.2*	9.2%	10.6%	37.2*	-15.9%	1.1%
CN1CCN(S(=O)(=O)c2ccc(SCCOc3ccccc3)nc2)CC1	-0.8	-18.5%	-9.7%	-0.7	-9.6%	?
CCN1C(=O)[C@H]2[C@@H](c3ccc(-c4ccc(Cl)c(Cl)c4)cc3)N3CCCC[C@@]3(C(=O)OC)[C@H]2C1=O	/	-2.1%	4.9%	/	?	107.0%
O=C1C=C(c2ccc(O)cc2)C[C@@H](c2ccc(Cl)cc2)C1	/	-5.4%	-2.4%	/	3.7µM*	2.33µM*
CC(=O)c1ccc(N(C(=O)c2csnn2)C(C(=O)NC2CCCC2)c2ccccc2)cc1 (centres undefined)	2.9	?	7.7%	-7.1	-18.5%	17.7%
COc1ccc(CC(NC(C)=O)C(=O)NC2CCN(C(=O)C3CCCCC3)CC2)cc1OC (centres undefined)	-7.3	5.4%	-3.4%	-5.5	7.4%	29.6%
CC(=O)c1ccc(N2CCN(c3ccc(S(=O)(=O)NCCN(C)C)cc3[N+](=O)[O-])CC2)cc1	-3.5	?	-5.5%	-2.6	?	?
